# Only a selection was taken, and hits are over-represented in it overall.
# BL2 CD40 inh = inhibitors of CD40-induced NF-kB signaling, primary screen, BL2 cells, luciferase reporter, single point | CD40L-induced, 4 h | inhibition, % at 10 µM | hit rate 0.94% among 83,000;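 active = mean inhibition of at least 50% with a set share of replicates also reaching that level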;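 note: 0% = neutral control wells and 100% = IKK inhibitor VII at 50 µM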
# An asterisk follows results filed as active; ! = not active in a repeat; [ ] = remark or other dose.
SMILES,BL2 CD40 inh
N#Cc1cccc(-c2ccc(C3[C@@H]4CN(S(=O)(=O)c5ccc(F)cc5)C[C@H]3N4)cc2)c1 (stereo not given in full),-5.9
C=C(C)C[C@H]1CCn2nncc2COCCNC1=O,-6.7[25 µM]
CCC(=O)N1CC2(C1)[C@@H](c1ccc(-c3ccccc3C)cc1)[C@@H](CO)N2C(=O)CC,4.5[25 µM]
c1ccc(N2CCN(c3nc(NCc4ccco4)c4ccccc4n3)CC2)cc1,28.8
O=C(O)c1cc2ccccc2c2c1C(=O)c1ccccc1-2,6.8
CC1OC(CC(=O)O)CC2=C1C(=O)c1c(O)cccc1C2=O (stereo not given),103.7*
O=C(CCN1CCCCC1)NCC[C@H]1CC[C@@H](NS(=O)(=O)c2cccc(Cl)c2)[C@H](CO)O1,-0.3[25 µM]
C[C@@H](N)C(=O)N[C@H]1CCC2C3CC=C4C[C@@H](O)CC[C@]4(C)C3CC[C@@]21C (stereo not given in full),2.1
CC(C)[C@H]1CC=CC[C@@H](C)Oc2ccccc2C(=O)N(C)[C@H](Cc2ccccc2)C(=O)N1 (mixture of isomers),24.1[25 µM]
N#C[C@@H]1[C@@H](c2ccc(/C=C/c3ccccc3)cc2)[C@@H](CO)N1C(=O)C1CCCCC1,-2.7
C[C@H]1CN([C@@H](C)CO)C(=O)c2cc(N(C)C)ccc2O[C@H]1CN(C)Cc1ccc(Oc2ccccc2)cc1,-4.6[25 µM]
Cc1noc(C)c1CSCC(=O)N(C)CC(=O)Nc1ccc(Cl)c(Cl)c1,-3.1
CC(/C=C1\SC(=O)N(CCCC(=O)O)C1=O)=C\c1ccccc1,47.5*
CSC1SCC2C(=O)N(C)C(C(C)C)C(=O)OCC(NC(=O)c3cnc4ccccc4n3)C(=O)NC(C)C(=O)N(C)C1C(=O)N(C)C(C(C)C)C(=O)OCC(NC(=O)c1cnc3ccccc3n1)C(=O)NC(C)C(=O)N2C (stereo not given),91.6*
COc1cccc(-c2ccc(C3[C@@H]4CN(Cc5cccc(F)c5)C[C@H]3N4)cc2)c1 (stereo not given in full),60.3*!
CC(=O)Nc1ccc(SC(Sc2ccc(NC(C)=O)cc2)c2ccccc2)cc1,-10.9
COc1ccc(-c2ccc(C3[C@H]4CNC[C@@H]3N4Cc3ccc4c(c3)OCO4)cc2)cc1 (stereo not given in full),-6.9
COC(=O)C1=C(C)NC(C)=C(C(=O)OCCCN2CCC(c3ccccc3)(c3ccccc3)CC2)[C@H]1c1cccc([N+](=O)[O-])c1,61.2*[25 µM]
Cn1nc(-c2ccc(N3CCOCC3)c(NS(=O)(=O)c3ccccc3)c2)c2ccccc2c1=O,16.1
O=C(NC[C@@H]1N[C@@H](CO)[C@@H]1c1ccc(-c2ccccc2F)cc1)c1ccccn1,1.4[25 µM]
O=C(C[C@H]1CC[C@H]2[C@@H](COC[C@H](O)CN2Cc2cc(F)ccc2F)O1)NCc1ccc(Oc2ccccc2)cc1,34.6[25 µM]
O=C(COC(=O)c1ccccc1[N+](=O)[O-])c1ccc2c(c1)OCO2,88.0*
N#C[C@H]1[C@H](c2ccccc2)[C@@H](CO)N1C(=O)CN1CCOCC1,-22.3[25 µM]
N#Cc1cccc(-c2ccc(C3[C@H]4CNC[C@@H]3N4Cc3cccc(F)c3)cc2)c1 (stereo not given in full),0.4[25 µM]
C[C@H]1CN([C@@H](C)CO)C(=O)c2c(c3ccccc3n2C)-c2ccccc2CO[C@H]1CN(C)C(=O)Nc1cccc(C(F)(F)F)c1,54.5*[25 µM]
SMILES,BL2 CD40 inh
O=C(C[C@H]1CC[C@H]2[C@@H](COC[C@H](O)CN2Cc2cc(F)cc(F)c2)O1)Nc1nccs1,7.1[25 µM]
O=C(O)c1cc(-c2ccccc2)c(N2CCOCC2)s1,7.7
O=C1C=CC2C3C(=O)N(c4ccccc4)C(=O)C3C1N2Cc1ccccc1 (stereo not given),100.0*
C/C=C/c1ccc([C@H]2[C@@H](CNS(C)(=O)=O)N(CC3CC3)[C@H]2CO)cc1,-2.3
Cc1cccc2sc(N(CCN3CCOCC3)C(=O)CCS(=O)(=O)c3ccccc3)nc12,1.5
CS(=O)(=O)N1C[C@@H]2C(c3ccccc3)[C@H](C1)N2Cc1ccc(F)cc1 (stereo not given in full),5.4
O=C(Cc1ccncc1)Nc1ccc2c(c1)[C@H]1C[C@H](CC(=O)N3CCc4ccccc4C3)O[C@@H](CO)[C@H]1O2,1.4[25 µM]
CN(C)C(=O)c1cccc(-c2ccc(C3[C@H]4CNC[C@@H]3N4C(=O)NC3CCCC3)cc2)c1 (stereo not given in full),4.7
COc1ccc(S(=O)(=O)N2C[C@H](O)COC[C@@H]3O[C@@H](CC(=O)N[C@@H]4CCN(Cc5ccccc5)C4)CC[C@H]32)cc1,-1.6[25 µM]
COc1ccc(C#Cc2ccc([C@@H]3[C@@H](CO)N4CCCCN(C)C[C@H]34)cc2)cc1,-53.8[25 µM]
N#C[C@H]1[C@@H](c2ccccc2-c2ccccc2)[C@H](CO)N1C(=O)Cc1ccccc1,7.2[25 µM]
O=C(N1CCOCC1)N1CCN(S(=O)(=O)c2ccc(Cl)cc2)C1,6.1
CC(C)NC(=O)N1CC2(C1)[C@H](c1ccccc1)[C@@H](CO)N2C(=O)C1CCOCC1,-9.7[25 µM]
C[C@H](CO)N1C[C@H](C)[C@H](CN(C)C(=O)Nc2cccc(Cl)c2Cl)OCc2ccccc2-c2c(n(C)c3ccccc23)C1=O,65.2*[25 µM]
Cc1cc(Br)ccc1SCC(=O)Nc1cccnc1,1.6
O=C(CCC(=O)CCN1CCCCC1)CCN1CCCCC1,77.4*
CO[C@@H]1CN(C)C(=O)c2ccc(NC(=O)C3CCCC3)cc2OC[C@H](C)NC[C@H]1C,-6.4
CC(=O)Nc1ccc2c(c1)-c1ccc(F)cc1C2,-5.8
C[C@@H]1CN([C@H](C)CO)C(=O)CCCn2nncc2CO[C@@H]1CN(C)C(=O)Nc1ccc(-c2cccs2)cc1,-4.7[25 µM]
Oc1ccc(CN2CCN(c3ccccc3)CC2)c2cccnc12,-12.9
COC(=O)c1ccc(CSc2cc(C)c3ccccc3n2)o1,65.7*
COc1ccccc1S(=O)(=O)N1CC[C@H]2[C@H](CO)Nc3ccc(Br)cc3[C@H]21,3.9[25 µM]
COc1ccc(-c2ccc([C@@H]3[C@@H](CO)N(C(=O)c4cccc(F)c4)[C@H]3C#N)cc2)cc1,-17.7[25 µM]
O=C(C[C@@H]1CC[C@H]2[C@@H](COC[C@@H](O)CN2Cc2cc(F)ccc2F)O1)NCc1ccc(Oc2ccccc2)cc1,50.8*[25 µM]
C[C@@H]1CCn2cc(nn2)COC[C@H](c2ccccc2)NC1=O,7.4[25 µM]
SMILES,BL2 CD40 inh
CC(C)[C@H](C)NC(=O)N(C)C[C@@H]1OCc2ccccc2-c2ccccc2C(=O)N([C@H](C)CO)C[C@H]1C,-4.8
CC(C)NC(=O)N(C)C[C@@H]1Oc2c(N)cccc2C(=O)N(C)C[C@H]1C,3.0
COc1ccc(-c2ccc3c(c2)[C@@H]2[C@@H](CCN2C(=O)C2CC2)[C@@H](CO)N3C)cc1,-18.1
COC(=O)c1ccc(CSc2nc3ccccc3c(=O)n2-c2ccccc2)o1,33.5
Nc1ncnc2nc(-c3ccc(N4CCOCC4)nc3)cc(-c3cccc(Br)c3)c12,-20.2[25 µM]
C[C@@H]1CN([C@@H](C)CO)C(=O)c2c(c3ccccc3n2C)-c2ccccc2CO[C@H]1CN(C)C(=O)Nc1cccc(C(F)(F)F)c1,70.4*[25 µM]
CC(C)CC#Cc1ccc([C@@H]2[C@@H](CO)N3C(=O)CN(C(=O)NC4CCCC4)C[C@@H]23)cc1,3.8
COc1ccc(N2CCN(C(=O)Cn3c(=O)c4cccn4c4cccnc43)CC2)cc1,-4.9
